This is a sample that favours compounds with a hit; in the whole collection about 1.2% have one here.
CCHF vOTU inh-1 = CCHFV vOTU protease inhibition. AID 651958. Pep-AMC fluorescence. inhibition, % at 11.5 µM. actives 0.55% (n = 370,000); note: 0% = vehicle wells with enzyme and 100% = no enzyme wells
UGM FP inh = Mtb UDP-galactopyranose mutase inhibition; inhibition, % at 10 µM; AID 504406; purified UGM, fluorescence polarization probe displacement; P9WIQ1; actives 0.06% (n = 320,000); in the data active = inhibition above about 10%, passing the limit was not always enough
RecA intein inh = inhibitors of M. tuberculosis RecA intein splicing; P9WHJ3; cell-free RecA intein splicing, fluorescence; inhibition, % (no concentration beside the values); actives 0.75% (n = 290,000); AID 2221; in the data active = inhibition above about 30%;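 note: 0% = vehicle wells and 100% = reference inhibitor control wells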
Target sequence (P9WHJ3 whole entry, looked up): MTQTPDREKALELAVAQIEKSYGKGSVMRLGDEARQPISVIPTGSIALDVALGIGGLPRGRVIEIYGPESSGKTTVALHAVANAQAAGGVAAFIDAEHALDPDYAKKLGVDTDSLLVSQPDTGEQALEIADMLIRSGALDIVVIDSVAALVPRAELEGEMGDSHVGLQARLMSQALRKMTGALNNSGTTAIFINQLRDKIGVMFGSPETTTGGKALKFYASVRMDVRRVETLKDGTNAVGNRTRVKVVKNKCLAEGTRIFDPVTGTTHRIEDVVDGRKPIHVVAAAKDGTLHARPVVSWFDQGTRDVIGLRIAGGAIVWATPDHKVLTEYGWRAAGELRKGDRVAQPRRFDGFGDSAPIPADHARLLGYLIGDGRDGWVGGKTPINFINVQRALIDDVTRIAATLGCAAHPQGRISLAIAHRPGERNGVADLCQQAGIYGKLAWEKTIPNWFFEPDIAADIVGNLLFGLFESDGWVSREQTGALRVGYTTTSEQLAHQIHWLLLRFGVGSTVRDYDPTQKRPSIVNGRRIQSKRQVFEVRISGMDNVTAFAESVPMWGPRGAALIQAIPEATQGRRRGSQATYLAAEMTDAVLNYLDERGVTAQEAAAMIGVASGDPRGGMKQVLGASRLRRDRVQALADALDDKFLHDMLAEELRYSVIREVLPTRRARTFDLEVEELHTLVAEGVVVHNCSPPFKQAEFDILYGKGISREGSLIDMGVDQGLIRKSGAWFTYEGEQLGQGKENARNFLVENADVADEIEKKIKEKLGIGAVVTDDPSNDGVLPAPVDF
Mtb betalactam = beta-lactam sensitization of Mtb H37Rv | actives 0.27% (n = 330,000) | M. tuberculosis H37Rv growth with meropenem, percent inhibition | inhibition, % at 25 µM; call rule not given here;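 note: growth measured after seven days incubation then overnight dye step; 0% = bacteria only wells and 100% = bacteria with antibiotic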
Rv3671c inh = inhibits the M. tuberculosis serine protease Rv3671c | P9WHR9 | inhibition, % at 5.96 µM | actives 0.048% (n = 320,000) | AID 2606; in the data active = inhibition above about 38%;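 note: extracellular domain of Rv3671c used as enzyme; 0% = enzyme with DMSO and 100% = no enzyme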
CCHF vOTU inh-2 = confirmation of CCHF virus vOTU protease inhibitors | Recombinant CCHFV vOTU, Pep-AMC fluorescence | inhibition, % at 11.5 µM | actives 17% (n = 1,900) | AID 686976 | shares compounds with CCHF vOTU inh-1
The depositor's hits bear a star; . = no result shown. Cut-off read from the data, not from the text of the source, unless noted: active = inhibition above about 30%; inactive = the rest.

SMILES	CCHF vOTU inh-1	UGM FP inh	RecA intein inh	Mtb betalactam	Rv3671c inh	CCHF vOTU inh-2
O=Cc1[nH]c2ccccc2c1N(C(=O)CCl)c1ccc([N+](=O)[O-])cc1	10	1	1	-2	10	.
COc1cc(CNC(=O)Nc2nc(C(N)Cc3ccc(C(F)(F)F)cc3)cs2)cc(OC)c1OC (stereo unspecified)	31*	.	.	.	.	-19
COc1cc(C=Nn2c(-c3cc(-c4ccccc4)n[nH]3)n[nH]c2=S)ccc1OC(C)=O	30*	.	.	.	.	-12
Cc1ccc(S(=O)(=O)N2CCCC2C(c2ccccc2O)c2cn(C)c3ccccc23)cc1 (stereo unspecified)	4	.	.	.	.	.
CCN(CC)C(=O)c1oc(=O)c2ccccc2c1-c1ccc(C)cc1	12	.	.	.	.	.
CCN(CC)c1ccc(/C=C2/C(=O)N(c3ccc([N+](=O)[O-])cc3)N=C2N2CCOCC2)cc1	.	-3	-7	15	-2	.
CCOc1cc(C)c(Cl)cc1S(=O)(=O)NCc1ccco1	12	0	-1	1	-8	.
CN(C(=O)CNC(=O)c1ccccc1OCC(=O)Nc1ccc(I)cc1)c1ccccc1	0	.	.	.	.	.
CCN(C(C)=O)c1cnc(C=NNC(N)=S)c2ccccc12	9	.	.	.	.	.
CCOC(=O)c1cc2c(ccn2C)n1Cc1ccccc1C	31*	7	7	7	8	43*
COc1ccccc1/C=C1\SC(=S)N(CC(=O)NC2CCS(=O)(=O)C2)C1=O (stereo unspecified)	31*	2	2	-5	3	0
O=S1(=O)N=C(N(CCO)/N=C/c2ccncc2)c2ccccc21	30*	3	.	-1	6	-8
COc1cc(N)c2ncccc2c1Br	105*	.	.	.	.	25
COc1ccc(CNS(=O)(=O)CCNC(=O)c2ccc(OC)cc2)cc1	31*	0	-1	-3	5	-14
CCC(=O)OC1CCC2C3CCC4CC(=O)C=CC4(C)C3CCC12C (stereo unspecified)	30*	.	.	.	.	10
O=C1C=CC(=O)N1c1ccc(Nc2ccccc2)cc1	41*	.	.	.	.	-16
CC(CC(=O)N1CCc2ccccc21)n1cccn1 (stereo unspecified)	35*	3	0	-2	-2	-8
CCN(CC(=O)Nc1ccccc1C(F)(F)F)CC(=O)c1[nH]c(C)c(C(C)=O)c1C	38*	.	.	.	.	-17
O=C(NCCCO)c1ccc2nc(-c3ccco3)c(-c3ccco3)nc2c1	40*	.	.	.	.	55*
O=C(N[C@@H](Cc1ccccc1)C(=O)O)c1ccc(C(F)(F)F)cc1	16	2	0	0	-2	.
CCCCC[C@@H]1C=C(C(=O)O)[C@H](c2ccc(Cl)c(Cl)c2)N1S(=O)(=O)c1ccc(C)cc1	37*	-1	.	-8	-13	21
COc1ccc(S(=O)(=O)N(C)C[C@@H]2Oc3cc(C#CC4CCCCC4)ccc3S(=O)(=O)N([C@@H](C)CO)C[C@@H]2C)cc1	32*	.	.	.	.	-8
O=C(NC1(O)C(=O)c2ccccc2C1=O)c1ccc(C(F)(F)F)cc1	81*	1	7	4	-134	35*
C=CCC[C@H](Cc1ccc(F)cc1)C(=O)OC[C@H](Cc1c[nH]c2ccccc12)NC(=O)[C@@H](CC=C)CC(=O)N(CCO)Cc1ccccc1	16	0	.	-2	-4	.
CC(C)C(C#CC1CC1)NCc1ccc2c(c1)OCO2 (stereo unspecified)	4	.	.	.	.	.
SMILES	CCHF vOTU inh-1	UGM FP inh	RecA intein inh	Mtb betalactam	Rv3671c inh	CCHF vOTU inh-2
COc1cc(COC(=O)Oc2ccc(CNC(C)=O)cc2OC)c([N+](=O)[O-])cc1OC	31*	-2	-4	4	4	-11
O=C(NCc1cccnc1)/C(=C/c1ccc(-c2cccc(C(F)(F)F)c2)o1)NC(=O)c1ccccc1	21	-1	2	20	-3	.
CC(C)Cc1ccc(-c2cc3nc(NCCCn4ccnc4)ccn3n2)cc1	30*	.	.	.	.	2
O=C(CC1S/C(=N/N=C/c2ccco2)NC1=O)Nc1cccc(Cl)c1Cl (stereo unspecified)	33*	-2	2	-1	-30	-7
C=CCN1C[C@@H](COCc2ccccc2)Oc2cc(F)ccc2S1(=O)=O	1	.	.	.	.	.
CC1=C(C(=O)OCC(C)C)C2(O)C(=O)c3ccccc3C2(O)N1 (stereo unspecified)	30*	-1	20	7	-54	-18
CCc1nnc(N/N=C/c2ccccc2Cl)n1N	84*	-2	1	-3	-96	-16
O=C(c1ccc2nc(-c3ccco3)c(-c3ccco3)nc2c1)N1CCN(c2ncccn2)CC1	32*	1	-17	4	-13	50*
Cc1ccccc1S(=O)(=O)N1[C@@H](c2ccc(Cl)cc2)C(C(=O)O)=CC[C@H]1c1ccc(Cl)cc1	32*	-2	.	5	-5	7
COc1cc([N+](=O)[O-])ccc1NC(=S)Nc1cccc(C(=O)O)c1	31*	-1	-3	1	-10	-13
Cc1cc(NS(=O)(=O)c2ccc(NC(=O)COc3c(C)cc(Br)cc3C)cc2)no1	31*	0	-5	3	2	-11
C=CCN1C(=O)[C@H](CC(=O)NCC23CC4CC(CC(C4)C2)C3)[C@@]2(C(=O)OCC)CCCC=C12	17	.	.	.	.	.
CC(=O)NC(c1cccc(F)c1)c1nc(-c2ccc(C)c(C)c2)cs1 (stereo unspecified)	15	.	.	.	.	.
Cc1cc(F)ccc1-c1cc(C(=O)NCc2cc(C(F)(F)F)cc(C(F)(F)F)c2)[nH]n1	0	.	.	.	.	.
CCCCCC[C@H](CC)CN(C(=O)Oc1ccccc1)c1ccccc1	8	.	.	.	.	.
CN(CC(=O)Nc1ccccc1Cl)C(=O)C1CCN(S(=O)(=O)c2ccc3c(c2)OCCO3)CC1	17	1	0	2	-8	.
CCC(C)NC(=O)C1CCN(S(=O)(=O)c2ccc3[nH]c(=O)oc3c2)CC1 (stereo unspecified)	0	.	.	.	.	.
O=C1CCC2(CCC(c3ccccc3)CC2)N1CCO (stereo unspecified)	6	.	.	.	.	.
Cc1ccc(Cl)cc1-c1cc(C(=O)NCc2cc(C(F)(F)F)cc(C(F)(F)F)c2)[nH]n1	33*	.	.	.	.	-19
CCCc1cc(=O)[nH]c(SCC(=O)Nc2cc(S(=O)(=O)N(CC)c3ccccc3)ccc2Cl)n1	35*	-4	.	-9	-13	11
CC(C)CN1C(=O)[C@@]2(CC(=O)N(C)C2c2ccccc2)c2cc(-n3cc(CCCC#N)nn3)ccc21 (stereo partly specified)	0	.	.	.	.	.
COC(=O)c1cccc(Cn2ccc3ccc(-c4ccc5ccn(C(=O)c6cccc(OC)c6)c5c4)cc32)c1	12	.	.	.	.	.
O=C(O)c1ccccc1NS(=O)(=O)c1ccc(NNC(=S)Nc2ccc(OC(F)F)cc2)c([N+](=O)[O-])c1	70*	.	15	.	.	65*
CCN(CC)CCNC1=NCCn2c1cc1cc(OC)ccc12	-8	2	1	2	10	.

High-throughput results from PubChem.
